Bioassay records: PubChem, several laboratories
PP5 primary – PP5 (human) phosphatase inhibition. P53041. purified PP5c, OMFP substrate fluorescence. inhibition, % at 6.7 µM. 320,000 compounds, 0.18% hits. AID 1987;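 active = inhibition above the campaign's mean inhibition across all tested compounds plus 3 SD, cut at about 9.5% in these data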;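 note: 0% = DMSO only and 100% = 100 µM cantharidin control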
Calb FLC – C. albicans growth modulation with fluconazole. 300,000 compounds, 0.57% hits. AID 1979. C. albicans CaCi-2 (fluconazole-resistant clinical isolate) + fluconazole, Alamar Blue growth, 48 h. growth inhibition, % (no concentration beside the values);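 active = growth inhibition above about 58% in most replicates, limit read from the data, passing the limit was not always enough; inconclusive = exactly half the replicates above a set limit; inactive = most replicates below a set limit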;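 note: all wells also contain fluconazole at 8 µg/ml as a sub-toxic cotreatment; 0% = median of DMSO wells and 100% = median of geldanamycin control wells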
ALR inh – blocks human ALR sulfhydryl oxidase activity. 290,000 compounds, 3.8% hits. P55789. purified ALR, DTT oxidation, H2O2 HRP-luminol luminescence. AID 485317. inhibition, % (test concentration not listed);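 active = mean replicate inhibition above about 79%, with every replicate also reaching it, limit read from the data; inconclusive = only one of the two criteria met; inactive = mean below limit and not every replicate reaching it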
Target sequence (P55789 whole entry, looked up): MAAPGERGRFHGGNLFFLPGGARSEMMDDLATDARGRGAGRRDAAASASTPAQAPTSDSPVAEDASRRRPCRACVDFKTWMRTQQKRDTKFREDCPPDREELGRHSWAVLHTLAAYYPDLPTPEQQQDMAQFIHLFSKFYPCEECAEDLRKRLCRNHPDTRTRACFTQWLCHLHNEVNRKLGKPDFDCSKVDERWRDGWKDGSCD
CSC inhib – blocks cancer stem cells. cancer stem cell-like cells viability, luminescence. inhibition, % at 7.5 µM. 300,000 compounds, 1.1% hits. AID 2717; in the data active = inhibition above about 75%; inconclusive = no clear call, values can overlap the other calls; tested in HMLE shEcad cells
PP1 counter – blocks human PP1-alpha phosphatase, a PP5 counter-screen; P62136; purified PP1alpha, OMFP fluorescence; inhibition, % at 6.7 µM; 320,000 compounds, 0.9% hits; AID 2235;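 active = inhibition above the mean inhibition of all tested compounds plus 3 SD, computed separately for each screening campaign, cut at about 15% in these data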
Target sequence (P62136 whole entry, looked up): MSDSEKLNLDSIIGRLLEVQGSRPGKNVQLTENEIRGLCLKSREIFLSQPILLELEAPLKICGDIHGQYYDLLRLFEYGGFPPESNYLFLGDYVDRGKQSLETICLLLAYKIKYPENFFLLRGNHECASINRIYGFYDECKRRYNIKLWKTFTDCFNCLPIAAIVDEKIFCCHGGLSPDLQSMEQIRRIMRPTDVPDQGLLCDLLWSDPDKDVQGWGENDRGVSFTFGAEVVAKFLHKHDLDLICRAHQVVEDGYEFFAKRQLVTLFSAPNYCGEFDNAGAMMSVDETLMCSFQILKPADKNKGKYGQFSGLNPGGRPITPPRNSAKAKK
* hit, by the source's call. Shown are actives, neighbours in structure and some others; about 5.4% of the full set was active somewhere.

Results for CCOC(=O)/C=C/C(=O)OCC(=O)Nc1cccc(Br)c1 ?
PP5 primary: -3.0; Calb FLC: 20.7; ALR inh: 91.2*; CSC inhib: 4.4; PP1 counter: -0.6

What do the screens show for `CC(=O)Nc1ccc(NC(=O)CC2Nc3cccc4cccc(c34)NC2=O)cc1` (centres undefined)?
PP5 primary: -0.6; Calb FLC: 0.8; ALR inh: 85.7*; CSC inhib: -0.6; PP1 counter: -0.3

How did CCOC(=O)c1sc(NC(=O)c2cc3c(s2)CCC(C)C3)nc1C (centres undefined) do in these assays?
PP5 primary: 1.4; Calb FLC: -0.4; ALR inh: -6.2; CSC inhib: 4.9; PP1 counter: -1.4

Results for CC(C)(C)N/N=C1\CC(c2ccccc2)Oc2ccccc21 (centres undefined) ?
PP5 primary: -1.7; Calb FLC: 20.3; ALR inh: 14.1; PP1 counter: -4.2

Results for CC(=O)C1=C(O)C(=O)N(c2ccc(Br)cn2)C1c1cccc([N+](=O)[O-])c1 (centres undefined) ?
PP5 primary: 0.9; Calb FLC: -7.1; ALR inh: 89.1*; CSC inhib: 6.0; PP1 counter: 4.5

Results for COC(=O)c1noc(-c2ccc(C)cc2)n1 ?
PP5 primary: 1.8; Calb FLC: -8.1; ALR inh: -0.9; PP1 counter: 0.0

What do the screens show for `COc1ccc(-c2oc(=O)c3cc(OC)c(OC)cc3c2C#CC2(O)CCCCC2)cc1`?
ALR inh: -1.5; CSC inhib: 5.4

Results for C/C(N)=C(/C#N)C(=O)CSc1nncn1-c1ccccc1 ?
PP5 primary: -2.8; Calb FLC: -0.7; ALR inh: -1.5; CSC inhib: -14.1; PP1 counter: -5.9

How did CC(C)(C)NC(=O)CSc1nc2ccc(NC(=O)CSc3nnnn3Cc3ccccc3)cc2s1 do in these assays?
PP5 primary: 5.6; Calb FLC: -12.5; ALR inh: 31.6; CSC inhib: -1.6; PP1 counter: 15.8*

How did CC1(C)CN=c2s/c(=C\c3ccc(Cl)cc3)c(=O)n2C1 do in these assays?
PP5 primary: -0.4; Calb FLC: 6.4; ALR inh: 96.9*; CSC inhib: 9.6; PP1 counter: -0.1

What do the screens show for `CCCn1cccc(C(=O)Nc2ccc(OC)cc2)c1=O`?
PP5 primary: -2.1; Calb FLC: -7.0; ALR inh: -6.5; CSC inhib: -2.4; PP1 counter: -2.4

What do the screens show for `S=c1[nH]nc(-c2ccco2)n1/N=C/c1cccc(Cl)c1Cl`?
PP5 primary: -0.5; Calb FLC: inconclusive; ALR inh: 95.9*; CSC inhib: 4.5; PP1 counter: 5.5

What do the screens show for `Cc1ccc(NC(=O)CN(C)CC(=O)Nc2ccccc2C(=O)Nc2ccccc2)cc1`?
PP5 primary: 3.1; Calb FLC: 29.9; ALR inh: 1.1; CSC inhib: -3.6; PP1 counter: -2.5

How did CCC(=NCCc1c(C)[nH]c2ccc(C)cc12)C1=C(O)CC(c2ccccc2)CC1=O (centres undefined) do in these assays?
PP5 primary: 1.6; Calb FLC: 13.1; ALR inh: -7.3; CSC inhib: 71.9; PP1 counter: -1.2

What do the screens show for `CC(=O)c1sc2nc(-c3ccco3)ccc2c1N`?
PP5 primary: 1.1; Calb FLC: 1.8; ALR inh: -17.7; CSC inhib: -8.9; PP1 counter: 3.6

What do the screens show for `CCCCC1(C)OC(=O)C(=Cc2ccc(-c3ccc(Cl)c(C(=O)O)c3)o2)C(=O)O1` (centres undefined)?
PP5 primary: 1.3; Calb FLC: 5.5; ALR inh: 98.1*; CSC inhib: 3.5; PP1 counter: 3.1

Results for O=S1(=O)CCOC[C@H](CC2CCCCC2)N1Cc1cccc(C(F)(F)F)c1 ?
PP5 primary: 3.8; Calb FLC: -4.0; CSC inhib: 46.3; PP1 counter: 5.2

How did Nc1cccc(/C=C/c2ccncc2)c1 do in these assays?
PP5 primary: -0.1; Calb FLC: -5.1; ALR inh: 99.1*; CSC inhib: -3.0; PP1 counter: -4.3

Results for CCOC(=O)c1cccc(NC(=O)CSc2nnc(-c3cccnc3)n2CC)c1 ?
PP5 primary: 1.3; Calb FLC: -7.3; ALR inh: -1.5; CSC inhib: 11.2; PP1 counter: 4.6

What do the screens show for `COc1ccc(-n2c(SCc3cccnc3)nc3c(c2=O)SCC3)cc1OC`?
Calb FLC: -1.4

What do the screens show for `COc1ccc(-c2nc(CS(=O)CC(=O)NCCN3CCCCCC3)c(C)o2)cc1OC` (centres undefined)?
PP5 primary: 1.6; Calb FLC: 21.0; ALR inh: 99.6*; CSC inhib: 8.9; PP1 counter: 10.3

How did Cn1c(SCc2ccc(Br)cc2)nc2c(c1=O)SCC2 do in these assays?
PP5 primary: 4.3; Calb FLC: 4.5; ALR inh: 98.2*; CSC inhib: 3.8; PP1 counter: 2.6

How did Cc1cc(C)c2sc(N(CCCN(C)C)C(=O)c3ccc(S(=O)(=O)N(C)Cc4ccccc4)cc3)nc2c1 do in these assays?
PP5 primary: 2.4; Calb FLC: 1.6; ALR inh: -9.5; CSC inhib: -6.7; PP1 counter: 10.0

Results for CC(=O)Nc1ccc(SCC(=O)c2ccc(Br)s2)cc1 ?
PP5 primary: 1.4; Calb FLC: 6.4; ALR inh: 99.1*; CSC inhib: 12.1; PP1 counter: 0.5

Results for Cc1ccc(/C=N/N=C/c2ccc(C)cc2)cc1 ?
PP5 primary: -0.8; Calb FLC: -7.3; CSC inhib: -1.5; PP1 counter: -1.8

How did Cc1ccc(NC2CCCN(C(=O)c3ccc4nccnc4c3)C2)cc1C (centres undefined) do in these assays?
Calb FLC: 10.7; ALR inh: 97.8*; CSC inhib: -16.0

Results for COc1ccc([C@@H]2C[C@H](c3ccccc3)Oc3cc(OC)c(OC)c(OC)c32)cc1 ?
PP5 primary: 3.1; Calb FLC: 13.4; ALR inh: -22.8; CSC inhib: -5.9; PP1 counter: -0.3

How did CC(C)c1nnc(NC(=O)c2cnccn2)s1 do in these assays?
PP5 primary: 1.7; Calb FLC: 3.8; ALR inh: -3.7; CSC inhib: -4.7; PP1 counter: 1.1

Results for O=C(O)CC/C(=N\Nc1ccc([N+](=O)[O-])cc1)c1ccccc1 ?
PP5 primary: 0.4; Calb FLC: 3.2; ALR inh: 98.4*; CSC inhib: 7.1; PP1 counter: 0.1

What do the screens show for `Cc1ccc(/C=N/NC(=O)Cc2ccc(Cl)cc2)s1`?
PP5 primary: -3.3; Calb FLC: 3.1; ALR inh: 6.3; CSC inhib: 25.6; PP1 counter: 0.1

What do the screens show for `O=C(CSc1cccc[n+]1[O-])Nc1cccc(Oc2ccccc2)c1`?
PP5 primary: -1.1; Calb FLC: 55.3; ALR inh: 93.9*; CSC inhib: 15.8; PP1 counter: 0.8

What do the screens show for `Cc1ccc(NC(=O)CSCC(=O)NC2(C)CCS(=O)(=O)C2)cc1` (centres undefined)?
PP5 primary: -2.1; ALR inh: 98.6*; PP1 counter: 1.9
